PfGluPho inh: PfG6PD enzyme inhibitors, primary screen, biochemical, fluorescence intensity, uHTS; glucose-6-phosphate dehydrogenase-6-phosphogluconolactonase (Plasmodium falciparum 3D7); PfGluPho enzyme, NADPH resazurin-diaphorase fluorescence; inhibition, % at 20 µM; 350,000 compounds, 0.78% hits; AID 504690, 2011;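 active means inhibition reaching at least a set limit at 20 µM in the primary screen, cut at about 59% in these data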;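 further: 0% = DMSO wells with substrate and 100% = DMSO wells lacking glucose-6-phosphate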
CRFR2-BP antag: antagonists of CRF-BP/CRF-R2 complex, primary screen, cell-based, HEK293, calcium dye fluorescence, uHTS; CRF-induced calcium fluorescence; inhibition, % at 11.8 µM; 350,000 compounds, 0.59% hits;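 active means inhibition of the ligand-induced calcium signal above about 50% at the single tested concentration, limit read from the data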
aDG glyco act: activators of alpha-DG glycosylation, primary screen, uHTS, Pro5-aDG cells, AlphaScreen; alpha-DG glycosylation AlphaScreen (IIH6); 0% Pro5, 100% B10-LARGE cell signal; activation, % at 10 µM; 360,000 compounds, 0.22% hits;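 active means activation of at least 8% versus controls, or a plate z-score of at least 8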;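 further: Pro5 are CHO cells carrying HIG-tagged alpha-DG that lacks glycosylation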
H9c2 protect: cardioprotection against H2O2-induced cell death, primary screen, uHTS, H9c2 cells, ATPLite luminescence; H9c2 cardiomyocytes, H2O2 injury protection, 2 h; protection from H2O2 cell death, % at 20 µM; 360,000 compounds, 0.63% hits; AID 588492, 2011;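 active means compounds giving at least 50% protection of heart cells from peroxide-induced death in the single-dose screen, raw or plate-pattern-corrected value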;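 further: 0% = DMSO wells with peroxide and 100% = DMSO wells without peroxide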
CRFR2-BP ag: agonists of CRF-BP/CRF-R2 complex, primary screen, cell-based, HEK293, calcium dye fluorescence, uHTS | AID 588473, 2011 | activation, % at 13.2 µM | 350,000 compounds, 0.46% hits | calcium dye fluorescence (FLIPR); percent of saturating CRF peptide response | CRF-binding protein / CRF receptor 2 complex (human);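 active means activation of at least 50%, plus an integration ratio under a set limit after plate pattern correction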;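 further: plate controls were neutral control wells without compound for no effect and CRF at EC100 for full effect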
FAS TE block: FAS thioesterase domain inhibitors, primary screen, biochemical, fluorescence intensity, uHTS. Fatty acid synthase (Homo sapiens), P49327. recombinant FAS-TE, OMFH fluorogenic substrate, fluorescence endpoint. inhibition, % at 15 µM. 360,000 compounds, 0.67% hits;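 active means compounds whose normalised, plate-corrected inhibition of enzyme fluorescence in the single-dose primary screen is 50% or more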;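 further: 0% = DMSO with enzyme and 100% = substrate without enzyme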
PfGluPho conf: PfG6PD inhibitors, hit retest, confirmation, biochemical, fluorescence intensity, single concentration; recombinant PfGluPho, NADPH-diaphorase-resazurin fluorescence; shares compounds with PfGluPho inh; AID 504753, 2011; 2,400 compounds, 34% hits; inhibition, % at 20 µM;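 active means inhibition of at least 50% at 20 µM in any single replicate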;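 further: 0% = DMSO with substrate and 100% = DMSO lacking glucose-6-phosphate substrate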
Diaph ctr 10uM: diaphorase inhibitors and chemical oxidizers, confirmation, counter-screen for P. falciparum G6PD inhibitor project, biochemical, fluorescence intensity, 10 µM NADPH; diaphorase-coupled resazurin reduction, NADPH 10 uM; AID 504862, 2011; inhibition, % at 20 µM; 820 compounds, 39% hits; shares compounds with PfGluPho inh;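 active means average inhibition reaching 50% or more with the compound at 20 µM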;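 further: resorufin red fluorescence formed as diaphorase reduces resazurin using NADPH; 0% = DMSO with enzyme and 100% = DMSO without enzyme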
Diaph ctr 30uM: diaphorase inhibitors and chemical oxidizers, confirmation, counter-screen for P. falciparum G6PD inhibitor project, biochemical, fluorescence intensity, 30 µM NADPH; shares compounds with PfGluPho inh; Diaphorase/resazurin coupled assay, resorufin fluorescence; inhibition, % at 20 µM; 820 compounds, 29% hits; AID 504863, 2011;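 active means inhibition averaging 50% or more, tested at 20 µM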;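 further: 0% = DMSO with enzyme and 100% = DMSO wells lacking diaphorase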
Active calls of the source: *; x = not tested or not shown. This is a sample that favours compounds with a hit; in the whole collection about 3.2% have one here.

SMILES	PfGluPho inh	CRFR2-BP antag	aDG glyco act	H9c2 protect	CRFR2-BP ag	FAS TE block	PfGluPho conf	others
CC12C(=O)N(c3nccs3)C(=O)C1(C)C1CCC2O1 (stereo unspecified)	-34	-13	2	5	1	-2	x
O=C(COC(=O)c1ccc2c(c1[N+](=O)[O-])C(=O)c1ccccc1C2=O)NC1CC1	60*	20	0	-21	0	1	54*	Diaph ctr 10uM=26;Diaph ctr 30uM=28
CNS(=O)(=O)c1cccc(C(=O)OCC(=O)Nc2ccc3ccccc3c2)c1	-7	-1	0	0	-1	-6	x
CCOc1ccc2c(c1)C(C)=CC(C)(C)N2	90*	10	0	-2	-2	0	33
Oc1ccc2ccccc2c1CN1CCCC1	9	-18	0	-4	45	-5	x
CC1=C(C(=O)OCc2ccccc2)C(c2cccnc2)n2nnnc2N1 (stereo unspecified)	61*	-6	0	-5	1	-6	31
CCOC(=O)c1c(CSCc2ccccc2)oc2ccc(O)c(CN(C)C)c12	59*	-33	1	-4	3	-19	40
CC(C)c1ccc(C2CC(=O)N3CN(Cc4ccco4)CSC3=C2C#N)cc1 (stereo unspecified)	61*	-16	0	-1	0	-3	16
Cn1cc(S(=O)(=O)Cc2ccc(F)cc2)c2ccccc21	103*	4	0	10	1	-4	62*	Diaph ctr 10uM=69*;Diaph ctr 30uM=51*
Cc1cc(C(=O)Nc2nnc(C(F)(F)F)s2)cs1	119*	-25	0	-8	17	-1	82*	Diaph ctr 10uM=77*;Diaph ctr 30uM=72*
COc1ccc(NC(=O)C2Cc3ccccc3CN2C(=O)c2ccccc2)cn1 (stereo unspecified)	61*	7	0	9	4	-10	48
Cc1ccc(S(=O)(=O)N(CCCc2c(C)nc(N)[nH]c2=O)Cc2ccc([N+](=O)[O-])cc2)cc1	62*	13	0	1	-1	16	25
COc1ccccc1OCC(=O)Nc1cc(S(=O)(=O)N2CCOCC2)ccc1N1CCCCC1	54	-19	0	-5	2	22	x
CS(=O)(=O)N(CC(=O)N/N=C/c1cccs1)c1cccc(Cl)c1Cl	65*	-13	0	-14	-1	31	43
O=[N+]([O-])c1cc(-c2ccc(C(=S)N3CCOCC3)o2)ccc1Cl	69*	-28	1	-18	1	19	41
O=P(C(=S)Nc1ccccc1Cl)(c1ccccc1)c1ccccc1	-3	-13	0	-2	-1	-6	x
COCC(C)n1c(C)cc(C(=O)CSc2nc(C)c(C)c(C)n2)c1C (stereo unspecified)	60*	16	1	-6	0	-2	-12
CC(=O)Nc1ccc2c(c1)Cc1cc(N3C(=O)C=CC3=O)ccc1-2	111*	-40	0	-20	51*	2	100*	Diaph ctr 10uM=-14;Diaph ctr 30uM=-15
COc1ccc(-c2csc(NC(=O)CS(=O)(=O)c3ccccc3)n2)cc1	68*	-6	0	2	-2	7	6
CCC(C)N(C(=O)COC(=O)c1cc([N+](=O)[O-])ccc1N1CCOCC1)C1CCS(=O)(=O)C1 (stereo unspecified)	3	3	0	2	0	11	x
NC1=NC(c2ccc(Cl)cc2)C(C(=O)c2ccccc2)N1 (stereo unspecified)	17	-3	0	8	-5	-4	x
COC(=O)c1ccc(CO/N=C/c2cccc([N+](=O)[O-])c2)cc1	7	5	0	-3	1	7	x
Cc1ccc(-n2c(N)c(C(N)=O)sc2=S)c(C)c1	62*	-26	0	-3	-3	-9	29
CCSS(=O)(=O)c1cccc2cccnc12	80*	-11	0	17	2	-6	2
COc1ccc(N2C(=O)c3ccccc3C2=O)cc1	-11	24	2	-1	-2	3	x
SMILES	PfGluPho inh	CRFR2-BP antag	aDG glyco act	H9c2 protect	CRFR2-BP ag	FAS TE block	PfGluPho conf	others
COc1ccc2c(C(=O)NCCCCO)c(-c3ccc(S(C)(=O)=O)cc3)sc2c1	-13	1	0	7	0	-4	x
COc1ccc(-c2noc(C(=O)NCc3ccccc3Cl)n2)cc1OC	13	35	0	-6	0	18	x
O=C(CSc1nnc2c(n1)[nH]c1ccccc12)Nc1ccc2c(c1)OCO2	64*	13	0	-5	5	-2	0
Cc1ccc2nc(N/N=C/c3ccco3)cc(C)c2c1	64*	-29	1	-17	-1	4	28
CCCCC(=O)Nc1ccc(NC(=O)c2ccc([N+](=O)[O-])cc2)cc1OC	1	10	0	-4	-1	-2	x
O=C(NS(=O)(=O)Oc1cccc(Cl)c1Cl)OC[C@@H]1CCCN2CCCCC12 (stereo partly specified)	-9	-7	0	-2	0	0	x
O=C(COc1ccc(Cl)cc1)NNC(=O)c1ccccn1	-22	10	0	29	0	-11	x
COc1ccc(OC)c(C2(O)CSC(=Nc3cccnc3)N2Cc2ccco2)c1 (stereo unspecified)	15	8	0	6	-1	-2	x
CCc1ccc(CNC(=O)CCC(=O)N2Cc3cccc(OC)c3Oc3ncccc32)cc1	3	-3	0	2	0	-4	x
O=C(CC(=O)N/N=C/c1c(F)cccc1Cl)NCc1ccccc1	77*	-4	x	x	0	x	67*	Diaph ctr 10uM=62*;Diaph ctr 30uM=52*
COc1cc(SC)ccc1C(=O)Nc1ccc(Br)cn1	25	-3	0	-18	3	10	x
Oc1c(Cl)cc(Cl)cc1/C=C/c1ccc2cccc(O)c2n1	81*	-102	0	-26	87*	13	16
NC(=O)C1CCN(C(=O)Cc2ccsc2)CC1	-10	4	1	-1	1	-7	x
Cc1ccc(NC(=O)c2sc(=S)n(-c3cc(C)ccc3F)c2N)cc1	75*	-6	0	-5	0	23	25
O=C(c1cc2ccccc2[nH]1)N(Cc1cccnc1)CC1CCCN(C2CCCCC2)C1 (stereo unspecified)	17	-4	0	-5	0	-3	x
CC1C/C(=C/c2ccncc2)C(=O)/C(=C/c2ccncc2)C1 (stereo unspecified)	9	18	0	-17	-2	-3	x
